Source: PubChem BioAssay (EPA / NIEHS)
Active and inactive are the calls of the source. How the source made its calls: active means hit-call score of the fitted dose curve at least 0.9, where 1 is the maximum; inactive means score below 0.9.

Assays:
[1] = ATG_CRE_CIS: Attagene CIS-FACTORIAL HepG2 Assay for human cAMP Responsive Element (CRE) binding protein 3 (AID 2282926); settings: HepG2 CRE cis-reporter, Attagene multiplexed mRNA; actives raise or lower the signal
In short: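 Human liver HepG2, transient MRTU transfection, 24 h compound exposure. Total RNA → oligo(dT) RT → PCR → 6-FAM primer extension → HpaI cut → CE. Activity called both directions vs DMSO.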

[2] = target: CCAAT/enhancer-binding protein beta (Homo sapiens) (UniProt P17676); assay: ATG_C_EBP_CIS: Attagene CIS-FACTORIAL HepG2 Assay for human CCAAT/Enhancer Binding Protein (C/EBP) beta (AID 2282927); settings: HepG2 Attagene cis-factorial transcription factor reporter; actives raise or lower the signal
Sequence of CCAAT/enhancer-binding protein beta (Homo sapiens) (P17676 whole entry, looked up): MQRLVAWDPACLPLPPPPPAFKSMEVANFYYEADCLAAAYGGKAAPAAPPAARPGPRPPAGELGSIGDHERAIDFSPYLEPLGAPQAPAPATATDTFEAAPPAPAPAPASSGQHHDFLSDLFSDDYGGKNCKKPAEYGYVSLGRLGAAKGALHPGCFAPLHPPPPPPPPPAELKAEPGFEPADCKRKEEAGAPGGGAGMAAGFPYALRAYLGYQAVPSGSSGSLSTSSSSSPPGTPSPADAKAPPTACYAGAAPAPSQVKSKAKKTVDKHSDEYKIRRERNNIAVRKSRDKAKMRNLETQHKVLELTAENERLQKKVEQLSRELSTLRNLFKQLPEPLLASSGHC
In short: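 RT-PCR/capillary electrophoresis fluorescence of reporter mRNA, 24 h post-dose, in HepG2 cells carrying transfected cis-promoter reporter units. Bidirectional curve fitting against DMSO baseline captures gain or loss of signal.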

[3] = ATG_CMV_CIS: Attagene CIS-FACTORIAL HepG2 Assay for human CMV (Internal Marker) (AID 2282928); settings: HepG2 CMV promoter reporter, transcription factor profiling; actives raise or lower the signal;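 further: endpoint acts as a background internal control marker rather than a target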
In short: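 HepG2 cells transiently transfected with multiple cis-regulated reporter units; 24 h compound exposure. Reporter mRNA quantified by RT-PCR, 6-FAM primer-extension labeling, HpaI digestion and capillary electrophoresis; bidirectional fitting against DMSO baseline.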

[4] = ATG_DR4_LXR_CIS: Attagene CIS-FACTORIAL HepG2 Assay for human Liver X Receptor (LXR), DR4 submotif (AID 2282929); settings: HepG2 Attagene DR4 cis-reporter, mRNA transcription; actives raise or lower the signal
In short: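 HepG2, transient MRTU transfection, cis-element (DR4) promoter; 24 h compound exposure; total RNA → oligo(dT) RT → PCR → 6-FAM primer extension → HpaI cut → CE. Gain/loss vs DMSO, bidirectional fit.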

[5] = target: Aryl hydrocarbon receptor (Homo sapiens) (UniProt P35869); assay: ATG_Ahr_CIS: Attagene CIS-FACTORIAL HepG2 Assay for human Aryl Hydrocarbon Receptor (Ahr) (AID 2282930); settings: HepG2 AhR cis-factorial reporter transcription; actives raise or lower the signal
Sequence of Aryl hydrocarbon receptor (Homo sapiens) (P35869 whole entry, looked up): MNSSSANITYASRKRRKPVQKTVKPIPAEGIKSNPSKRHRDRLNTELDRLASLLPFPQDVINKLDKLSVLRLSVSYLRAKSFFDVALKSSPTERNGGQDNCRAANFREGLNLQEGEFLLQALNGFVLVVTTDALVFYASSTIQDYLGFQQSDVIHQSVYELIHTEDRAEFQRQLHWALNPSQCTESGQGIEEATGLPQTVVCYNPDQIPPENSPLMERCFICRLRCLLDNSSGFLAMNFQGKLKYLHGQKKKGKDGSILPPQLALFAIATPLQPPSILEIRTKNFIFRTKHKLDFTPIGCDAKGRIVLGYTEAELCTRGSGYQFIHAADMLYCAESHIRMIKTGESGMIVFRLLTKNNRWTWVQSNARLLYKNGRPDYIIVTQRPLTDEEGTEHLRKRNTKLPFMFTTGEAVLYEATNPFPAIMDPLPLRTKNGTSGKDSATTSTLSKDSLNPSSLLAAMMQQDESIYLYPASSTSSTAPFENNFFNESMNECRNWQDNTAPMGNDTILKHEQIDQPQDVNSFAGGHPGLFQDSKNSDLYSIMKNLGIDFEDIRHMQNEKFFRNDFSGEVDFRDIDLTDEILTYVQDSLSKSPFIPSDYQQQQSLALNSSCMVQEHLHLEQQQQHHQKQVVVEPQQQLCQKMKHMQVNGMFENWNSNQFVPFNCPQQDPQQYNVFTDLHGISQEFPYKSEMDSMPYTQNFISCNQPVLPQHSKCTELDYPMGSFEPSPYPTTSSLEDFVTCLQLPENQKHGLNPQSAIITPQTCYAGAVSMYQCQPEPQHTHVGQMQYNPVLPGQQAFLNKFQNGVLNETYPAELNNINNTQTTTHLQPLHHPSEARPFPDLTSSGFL
In short: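 HepG2 cells transiently transfected with cis-element-driven multiplexed reporter transcription units; endogenous transcription factor activity measured as reporter mRNA 24 h after dosing. RT-PCR, 6-FAM labelling, HpaI digestion, capillary electrophoresis; bidirectional fitting versus DMSO baseline.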

[6] = ATG_AP_1_CIS: Attagene CIS-FACTORIAL HepG2 Assay for human Activator Protein 1 (AP-1) (AID 2282931); settings: HepG2 Attagene cis-factorial AP-1 reporter mRNA; actives raise or lower the signal
In short: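 Transient MRTU transfection of HepG2 → 24 h chemical treatment → RNA isolation, RT-PCR, 6-FAM labelling, HpaI digest → capillary electrophoresis. Fit: bidirectional, DMSO negative control.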

[7] = ATG_AP_2_CIS: Attagene CIS-FACTORIAL HepG2 Assay for human Activator Protein 2 (AP-2) (AID 2282932); settings: HepG2 AP-2 cis-reporter, Attagene transcription factor profiling; actives raise or lower the signal
In short: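 HepG2 cells were transiently transfected with multiple cis-promoter reporter transcription units and dosed for 24 h. Reporter mRNA was measured by RT-PCR with capillary electrophoresis fluorescence; bidirectional fits relative to DMSO baseline.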

[8] = ATG_BRE_CIS: Attagene CIS-FACTORIAL HepG2 Assay for human Bone Morphogenetic Protein (BMP) Response Element (BRE) (AID 2282933); settings: HepG2 BMP response element reporter, Attagene transcription factor profiling; actives raise or lower the signal
In short: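 Transient MRTU transfection of human HepG2 liver cells; 24 h compound treatment; total RNA isolated, reverse-transcribed, PCR-amplified, 6-FAM labelled, HpaI-cut, capillary electrophoresis. DMSO = negative control/baseline, bidirectional fit.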

[9] = target: Retinoic acid receptor alpha (Homo sapiens) (UniProt P10276); assay: ATG_DR5_RAR_CIS: Attagene CIS-FACTORIAL HepG2 Assay for human Retinoic Acid Receptor Alpha (RARE), DR5 submotif (AID 2282934); settings: HepG2 Attagene cis-factorial RARE DR5 reporter, mRNA; actives raise or lower the signal;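 on AC50: reporter responds to endogenous RAR alpha beta and gamma in HepG2 not RARA alone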
Sequence of Retinoic acid receptor alpha (Homo sapiens) (P10276 whole entry, looked up): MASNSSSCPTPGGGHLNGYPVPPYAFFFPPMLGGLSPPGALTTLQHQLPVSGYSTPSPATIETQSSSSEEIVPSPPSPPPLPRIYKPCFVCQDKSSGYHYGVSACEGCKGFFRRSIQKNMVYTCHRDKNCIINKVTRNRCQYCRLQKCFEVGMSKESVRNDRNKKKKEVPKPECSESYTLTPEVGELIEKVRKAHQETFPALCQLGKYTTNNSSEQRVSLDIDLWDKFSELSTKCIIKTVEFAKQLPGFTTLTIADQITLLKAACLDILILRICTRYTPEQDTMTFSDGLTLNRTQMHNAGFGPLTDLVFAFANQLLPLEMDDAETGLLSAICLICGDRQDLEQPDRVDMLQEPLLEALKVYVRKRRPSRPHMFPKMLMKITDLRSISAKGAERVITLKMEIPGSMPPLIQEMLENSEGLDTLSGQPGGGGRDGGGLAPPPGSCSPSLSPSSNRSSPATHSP
In short: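 HepG2 cells transiently transfected with multiplexed reporter units under cis (DR5 RARE) promoters, so endogenous transcription factor activity is measured. After 24 h compound exposure, reporter mRNA is quantified by RT-PCR with fluorescent labelling and capillary electrophoresis; bidirectional fitting versus DMSO.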

[10] = target: Transcription factor E2F1 (Homo sapiens) (UniProt Q01094); assay: ATG_E2F_CIS: Attagene CIS-FACTORIAL HepG2 Assay for human E2F Transcription Factor 1 (AID 2282935); settings: HepG2 Attagene cis-reporter, E2F reporter RNA transcripts; actives raise or lower the signal
Sequence of Transcription factor E2F1 (Homo sapiens) (Q01094 whole entry, looked up): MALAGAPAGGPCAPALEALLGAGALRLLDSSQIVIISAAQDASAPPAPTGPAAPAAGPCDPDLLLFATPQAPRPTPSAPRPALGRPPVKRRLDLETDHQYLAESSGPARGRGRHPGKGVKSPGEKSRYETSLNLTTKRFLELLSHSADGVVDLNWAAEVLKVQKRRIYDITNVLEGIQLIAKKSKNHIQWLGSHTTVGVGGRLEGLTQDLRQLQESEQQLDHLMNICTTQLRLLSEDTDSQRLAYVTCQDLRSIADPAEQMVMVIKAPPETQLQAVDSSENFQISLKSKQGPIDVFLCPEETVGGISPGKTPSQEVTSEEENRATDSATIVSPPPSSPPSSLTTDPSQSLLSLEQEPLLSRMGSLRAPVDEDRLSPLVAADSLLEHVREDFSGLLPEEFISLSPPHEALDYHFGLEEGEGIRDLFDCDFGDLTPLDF
In short: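 HepG2 cells transiently transfected with multiplexed cis-element reporter units, dosed for 24 h. Reporter mRNA measured by RT-PCR, 6-FAM primer-extension labeling, HpaI digestion and capillary electrophoresis; bidirectional fit versus DMSO baseline.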

[11] = ATG_E_Box_CIS: Attagene CIS-FACTORIAL HepG2 Assay for human Enhancer Box (E-box) (AID 2282936); settings: HepG2 E-box cis-reporter transcription, actives raise or lower the signal
In short: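 HepG2 cells transiently transfected with multiplexed cis-element reporter units sensing endogenous transcription factor activity; 24 h compound exposure. Reporter mRNA measured by RT-PCR, 6-FAM primer extension, HpaI digestion and capillary electrophoresis; bidirectional fit versus DMSO.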

[12] = ATG_M_61_CIS: Attagene CIS-FACTORIAL HepG2 Assay for M61 Transcription Factor (Internal Marker) (AID 2282937); settings: HepG2 Attagene CIS-FACTORIAL M61 internal marker reporter; actives raise or lower the signal
In short: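 Human liver HepG2, transient MRTU transfection (cis promoter elements), 24 h compound. Total RNA → oligo(dT) RT → PCR → FAM label → HpaI → CE. Internal background marker; bidirectional fitting, DMSO = baseline.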

[13] = ATG_EGR_CIS: Attagene CIS-FACTORIAL HepG2 Assay for human Early Growth Response 1 (EGR1) (AID 2282938); settings: HepG2 Attagene CIS-FACTORIAL EGR reporter mRNA; actives raise or lower the signal
In short: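 Transient transfection of human HepG2 with multiple cis-regulated reporter units, chemical exposure 24 h, total RNA isolated. Reverse transcription, PCR, fluorescent labelling and capillary electrophoresis quantify reporter transcripts; activity fitted bidirectionally against DMSO.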

[14] = ATG_M_19_CIS: Attagene CIS-FACTORIAL HepG2 Assay for M19 Transcription Factor (Internal Marker) (AID 2282939); settings: HepG2 Attagene CIS-FACTORIAL M19 internal marker reporter; actives raise or lower the signal
In short: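 Transfect HepG2 with MRTU reporter library → dose chemical, 24 h → isolate total RNA, reverse-transcribe with oligo(dT) → PCR, 6-FAM label, HpaI cut (2 h, 37 C) → capillary electrophoresis. Bidirectional fit vs DMSO.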

[15] = ATG_ERE_CIS: Attagene CIS-FACTORIAL HepG2 Assay for Estrogen Response Element (ERE) (AID 2282940); settings: HepG2 ERE cis-reporter, Attagene RNA transcript; actives raise or lower the signal
In short: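 Transient MRTU transfection of human HepG2; cis-element promoters; 24 h dosing; total RNA → RT (oligo dT) → PCR → 6-FAM primer extension → HpaI digest → CE fluorescence. Bidirectional fit, DMSO baseline.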

[16] = ATG_Ets_CIS: Attagene CIS-FACTORIAL HepG2 Assay for human Erythroblast Transformation Specific (ETS) (AID 2282941); settings: HepG2 ETS cis-reporter transcription, actives raise or lower the signal
In short: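 HepG2 cells transiently transfected with cis-promoter reporter transcription units were dosed for 24 h; reporter mRNA was measured by RT-PCR, 6-FAM primer extension, HpaI digestion and capillary electrophoresis, with bidirectional fitting against DMSO baseline.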

[17] = target: Hepatocyte nuclear factor 3-beta (Homo sapiens) (UniProt Q9Y261); assay: ATG_FoxA2_CIS: Attagene CIS-FACTORIAL HepG2 Assay for human Forkhead box A2 (FOXA2) (AID 2282942); settings: HepG2 cis-reporter transcription factor activity, 24 h; actives raise or lower the signal
Sequence of Hepatocyte nuclear factor 3-beta (Homo sapiens) (Q9Y261 whole entry, looked up): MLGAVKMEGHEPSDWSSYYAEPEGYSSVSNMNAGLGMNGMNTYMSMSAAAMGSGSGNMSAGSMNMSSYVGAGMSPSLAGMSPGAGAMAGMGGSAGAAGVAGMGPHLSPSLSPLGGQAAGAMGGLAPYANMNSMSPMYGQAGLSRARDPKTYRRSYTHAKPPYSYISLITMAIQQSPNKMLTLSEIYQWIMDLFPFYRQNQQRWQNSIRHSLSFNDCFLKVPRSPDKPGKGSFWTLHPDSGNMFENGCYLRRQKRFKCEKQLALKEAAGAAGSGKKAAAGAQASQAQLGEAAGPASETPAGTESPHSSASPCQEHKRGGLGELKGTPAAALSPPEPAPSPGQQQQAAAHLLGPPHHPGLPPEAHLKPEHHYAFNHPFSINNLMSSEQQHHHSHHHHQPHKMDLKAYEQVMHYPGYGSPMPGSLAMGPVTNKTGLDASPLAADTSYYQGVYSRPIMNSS
In short: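 Transient MRTU transfection of HepG2 liver cells; 24 h treatment; total RNA → oligo(dT) RT → PCR → FAM primer extension → HpaI cut → CE. Bidirectional fit vs DMSO.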

[18] = ATG_FoxO_CIS: Attagene CIS-FACTORIAL HepG2 Assay for human Forkhead box O (FoxO) (AID 2282943); settings: HepG2 Attagene cis-reporter, FoxO element, mRNA; actives raise or lower the signal
In short: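 HepG2 cells transiently transfected with cis-promoter-driven multiple reporter transcription units; 24 h after chemical dosing, reporter mRNA quantified by RT-PCR, fluorescent primer extension, HpaI digestion and capillary electrophoresis. Bidirectional fitting versus DMSO baseline.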

[19] = ATG_GATA_CIS: Attagene CIS-FACTORIAL HepG2 Assay for human GATA Binding Protein (AID 2282944); settings: HepG2 GATA cis-element reporter, Attagene multiplex mRNA; actives raise or lower the signal
In short: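 Transient MRTU transfection, HepG2, 24 h compound exposure. Total RNA → oligo(dT) RT → PCR → 6-FAM primer extension → HpaI cut → CE. Bidirectional fit vs DMSO.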

[20] = ATG_GLI_CIS: Attagene CIS-FACTORIAL HepG2 Assay for human Zinc Finger Protein GLI1 (AID 2282945); settings: HepG2, Attagene cis-factorial reporter mRNA, GLI element; actives raise or lower the signal
In short: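 HepG2 cells transiently transfected with cis-promoter multiplexed reporter units report endogenous transcription factor activity. After 24 h chemical exposure, reporter mRNA was quantified by RT-PCR, 6-FAM labelling, HpaI digestion and capillary electrophoresis, with bidirectional fitting against DMSO.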

Measured: AC50

Nc1ccc(N)c(Cl)c1
inactive: [2] | [4] | [7] | [8] | [10] | [12] | [13] | [14] | [16] | [17] | [18] | [19] | [20]
active: [1] 49.6 µM | [3] 9.98 µM | [5] 1.99 µM | [6] 18.1 µM | [9] 33.4 µM | [11] 33.5 µM | [15] 2.65 µM

N#CCc1ccc(Cl)cc1Cl
inactive: [1] | [2] | [3] | [4] | [6] | [7] | [8] | [9] | [10] | [11] | [12] | [13] | [14] | [15] | [16] | [18] | [19] | [20]
active: [5] 18.6 µM
